# Results published in PubChem BioAssay.
# Entries with a potency or affinity are not part of this list. Results filed as inconclusive are left out. Unmarked numbers belong to inactive results. The source made the active and inactive calls.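 How the source made its calls, unless noted: active means signal-lowering compounds whose fitted half-maximal concentration is at or below twice the top tested dose in every run; inconclusive means runs disagree, flat 30 to 70% inhibition, or poor curve fit; inactive means the rest.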
# Legend:
# [1] = cytotoxicity in PAX8-dependent RMG-1 cells, dose response, cell-based, cherry-pick (AID 687029;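 active means signal drop whose fitted half-maximal concentration is at most twice the top valid dose, in every test run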;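 further: cells exposed to compound for 96 hours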)
# [2] = inhibitors of CMV-promoter luciferase reporter, dose response, counter-screen for Pax8 inhibitor project, cell-based, HEK293, luminescence, dry powder (AID 743020);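 further: HEK293 cells stably expressing the CMV luciferase reporter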
# [3] = non-specific cell cytotoxicity, dose response, cytotoxicity control for PAX8 inhibitor project, plate reader, dry powder samples (AID 743021; call rule not given here)
Structure (SMILES),outcome [1],outcome [2],outcome [3]
Cc1ccc(C(=O)Nc2cnc3ccccc3c2)cc1,inactive,inactive,
COc1ccc(C(=O)O/N=C(\N)c2ccccn2)cc1,inactive,inactive,
COc1ccccc1N(C(C)=O)C1=C(Cl)C(=O)c2ccccc2C1=O,inactive,inactive,
O=C(CCl)N=c1sccn1Cc1ccc(Cl)cc1Cl,inactive,inactive,
O=C(NCCc1ccccc1)C(c1cccs1)N(C(=O)CCl)c1ccc(Cl)cc1 (stereo not given),inactive,inactive,
COC(=O)C1=C(C)N(Cc2ccc(C(F)(F)F)cc2)C(=NCc2ccccc2)NC1c1cccc(F)c1 (stereo not given),inactive,inactive,
COc1ccc(CN(C)C[C@H]2OCCCC[C@H](C)Oc3ccc(NC(=O)Nc4ccc(C(F)(F)F)cc4)cc3C(=O)N([C@@H](C)CO)C[C@H]2C)cc1,inactive,inactive,
CS(=O)(=O)c1ccc(C(=O)OCC(=O)NCc2cccs2)cc1[N+](=O)[O-],inactive,inactive,
C(=N\Nc1nc2ccccc2s1)/c1ccccn1,inactive,inactive,
CC(C)Nc1ccc(Nc2ccnc3cc4ccccc4cc23)cc1,inactive,inactive,
CCCCCCCN(C(=O)CCl)c1cccc(C)c1,inactive,inactive,
Cn1c(=O)c([N+](=O)[O-])c(Cl)c2ccccc21,inactive,inactive,inactive
C/C(=N\NC(=O)c1n[nH]c2c1CCC2)c1cccs1,inactive,inactive,
NC1=C(Cl)C(=O)c2ccc(S(N)(=O)=O)cc2C1=O,inactive,inactive,
O=[N+]([O-])c1cc2c(ccc3occc32)o1,inactive,inactive,inactive
O=[N+]([O-])c1c(Nc2cccc(O)c2)cc(Cl)c2nonc12,inactive,inactive,
COC1C(CO)OC(n2c3c(Cl)cccc3c3c4c(c5c6cccc(Cl)c6[nH]c5c32)C(=O)NC4=O)C(O)C1O (stereo not given),inactive,inactive,inactive
COc1cccc(/C=N/Nc2nc(Nc3ccc([N+](=O)[O-])cc3)nc(N3CCCC3)n2)c1O,inactive,inactive,
COc1ccc(OC)c(N(CCN2C(=O)c3ccccc3C2=O)C(=O)CCl)c1,inactive,inactive,
CC(C)c1ccc(-c2nc3ccccc3s2)cc1,inactive,inactive,
COc1ccc(Oc2ccc(/C=C/C(=O)c3cccc(OC)c3)cc2[N+](=O)[O-])cc1,inactive,inactive,
C(=C\c1ccc(C2[C@@H]3CN(Cc4ccc5c(c4)OCO5)C[C@H]2N3)cc1)/c1ccccc1 (stereo not given in full),inactive,inactive,
CC(=O)N(C1=C(Cl)C(=O)c2ccccc2C1=O)C1CCCCC1,inactive,inactive,
CC(C)=CCC/C(C)=C/CN1C(=O)N(c2ccc(F)cc2)[C@H]2C[C@@H](c3ccccc3)[C@@H](C)[C@@H](C(=O)N3CCOCC3)C[C@H]21,inactive,inactive,

Structure (SMILES),outcome [1],outcome [2],outcome [3]
Cc1ccc(S(=O)(=O)c2ncccc2[N+](=O)[O-])cc1,inactive,inactive,
Cc1cccc(-n2ncc(Cl)c(Cl)c2=O)c1,inactive,inactive,
CNC(=O)c1cc(Oc2ccc(NC(=O)Nc3ccc(Cl)c(C(F)(F)F)c3)cc2)ccn1,inactive,inactive,inactive
O=C(Nc1ccc(Cl)cc1)/C(=C/c1cccc(O)c1)c1nc2ccccc2s1,inactive,inactive,inactive
CCOC(=O)/C=C/C(=O)Nc1cc(S(=O)(=O)Nc2ccc(OC)cc2)ccc1N1CCOCC1,inactive,inactive,inactive
O=C(c1ccco1)N1N=C(c2ccc(Br)cc2)CC1(O)C(F)(F)F (stereo not given),inactive,inactive,inactive
CC[C@]1(O)C[C@@H]2CN(CCc3c([nH]c4ccccc34)[C@@](C(=O)OC)(c3cc4c(cc3OC)N(C)[C@H]3[C@@](O)(C(=O)OC)[C@H](OC(C)=O)[C@]5(CC)C=CCN6CC[C@]43[C@@H]65)C2)C1,inactive,inactive,inactive
Cc1ccc(S(=O)(=O)N(C)C[C@H]2Oc3c(NC(=O)Nc4cccc5ccccc45)cccc3C(=O)N([C@@H](C)CO)C[C@@H]2C)cc1,inactive,inactive,inactive
O=S(=O)(Nc1cccc(-c2cn3cccnc3n2)c1)c1ccc(Cl)cc1,inactive,inactive,inactive
C[C@H](NC(=O)c1ccco1)C(=O)Nc1cccc([N+](=O)[O-])c1,inactive,inactive,inactive
Cn1nnnc1Sc1ncnc2scc(-c3ccccc3Cl)c12,inactive,inactive,inactive
COc1ccc([N+](=O)[O-])c(S(=O)(=O)c2ccccc2)n1,inactive,inactive,inactive
CN1C(=O)/C(=C\C(=O)c2cccs2)c2ccccc21,inactive,inactive,inactive
O=C(Cn1ncc(Cl)c(Cl)c1=O)NC(=O)NC1CCCCC1,inactive,inactive,inactive
CC(/C=C1\SC(=O)N(CC(=O)Nc2ccc(O)cc2)C1=O)=C\c1ccccc1,inactive,inactive,inactive
O=C(Nc1ccccc1)Nc1cc(OCC(F)(F)F)cc(OCC(F)(F)F)c1,inactive,inactive,inactive
O=C1[C@@H]2Cc3c([nH]c4ccccc34)C(c3cccc(Br)c3)N2C(=O)CN1C1CCN(Cc2ccccc2)CC1 (stereo not given in full),inactive,inactive,inactive
COc1cccc(-c2nc(CS(=O)(=O)CC(=O)NCCCN3CC(C)CC(C)C3)c(C)o2)c1 (stereo not given),inactive,inactive,inactive
CC1=CC(=O)C(C(C)C)=C/C1=N/OS(=O)(=O)c1ccccc1,inactive,inactive,inactive
CNc1ccc(Br)cc(C(=O)/C=C/c2cc(OC)ccc2OC)c1=O,inactive,inactive,inactive
CCOC(=O)C1=CN(Cc2cccc(-c3cccnc3)c2)S(=O)(=O)N(C)C1C (stereo not given),inactive,inactive,inactive
O[C@@H]1[C@@H](O)C=C2CCN3Cc4cc5c(cc4[C@H]1C23)OCO5 (stereo not given in full),inactive,inactive,inactive
O=C(COC(=O)c1ccco1)Nc1cccc(S(=O)(=O)N2CCOCC2)c1,inactive,inactive,inactive
CCCOc1ccc2[nH]c(C(=O)N/N=C/c3cc(OC)c(OC)c(OC)c3)cc2c1,inactive,inactive,inactive

Structure (SMILES),outcome [1],outcome [2],outcome [3]
COCCN(CC(=O)NC1CCCCC1)C(=O)/C=C/C(=O)c1ccc(OC)cc1O,inactive,inactive,inactive
Oc1ccc(C[C@H]2CN([C@@H](Cc3ccc(O)cc3)CN3CCC[C@@H]3CN3C(=S)NC[C@@H]3Cc3ccccc3)C(=S)N2CC2CCCCCC2)cc1,inactive,inactive,inactive
Cn1nnnc1Sc1ncnc2scc(-c3ccc(Br)cc3)c12,inactive,inactive,inactive
COc1ccc(C(=O)CCS(=O)(=O)c2ccc(C)cc2)cc1OC,inactive,inactive,inactive
CC(=O)c1sc(NC(=O)CCS(=O)(=O)c2ccc(Cl)cc2)nc1C,inactive,inactive,inactive
N#Cc1ccc(-c2ccc([C@@H]3[C@@H]4CN(S(=O)(=O)c5ccc(-c6ccccc6)cc5)C[C@H]3N4)cc2)cc1,inactive,inactive,inactive
BrC(=C\c1ccccc1)/C=N/n1cnnc1,inactive,inactive,inactive
Cc1ccc(C(=O)c2cc([N+](=O)[O-])ccc2N2CCCCC2)c(C)c1,inactive,inactive,inactive
COc1ccc(CC2C(=O)NC(C)C(=O)N(C)C3Cc4ccc(cc4)Oc4cc(ccc4O)CC(C(=O)NC(C)C(=O)NC(C)C(=O)N2C)N(C)C3=O)cc1 (stereo not given),inactive,inactive,inactive
Cc1cc(C)c(C(=O)/C=C/c2cccc3ccccc23)c(=O)[nH]1,inactive,inactive,inactive
CC(C)C(=O)N1CCN(c2ccc(NC(=O)c3ccc([N+](=O)[O-])o3)cc2Cl)CC1,inactive,inactive,inactive
COc1cc(C(=O)NCC(c2cccs2)N2CCOCC2)ccc1OCc1ccc(Cl)cc1 (stereo not given),inactive,inactive,inactive
CN(N=Nc1nc[nH]c1C(N)=O)C1CCCCC1,inactive,inactive,inactive
O=C(CCc1ccc(S(=O)(=O)NCc2ccccc2)cc1)NCc1cccnc1,inactive,inactive,inactive
O=C(Nc1cc(S(=O)(=O)N2CCCCC2)ccc1Cl)c1ccccc1NS(=O)(=O)c1ccc(F)cc1,inactive,inactive,inactive
COc1cc(C2C3=C(COC3=O)OC(C)(C)Oc3cc4c(cc32)OCO4)cc(OC)c1OC (stereo not given),inactive,inactive,inactive
C=CCC[C@@H](Cc1ccc(F)cc1)C(=O)OC[C@@H](Cc1c[nH]c2ccccc12)NC(=O)[C@H](CC=C)CC(=O)N(CCO)Cc1ccccc1,inactive,inactive,inactive
CCCCCCN(C(=O)CCCN1C(=O)NC(c2ccc(-c3ccccc3)cc2)C(C(=O)OCc2ccccc2)=C1C)C(C)C(=O)NCCCC (stereo not given),inactive,inactive,inactive
CCn1c2ccccc2c2cc(NC(=O)c3cc(OC)cc(OC)c3)ccc21,inactive,inactive,inactive
Cc1ccc(NC(=O)/C=C/c2ccc([N+](=O)[O-])s2)c(C)c1,inactive,inactive,inactive
Cc1ccc(CCc2nnc(SCC(=O)Nc3cccc(Cl)c3)n2-c2ccccc2)o1,inactive,inactive,inactive
Cn1nnnc1Sc1ncnc2scc(-c3ccc[nH]3)c12,inactive,inactive,inactive
S=C1SCN(Cc2cccnc2)CN1Cc1cccnc1,inactive,inactive,inactive
